U2OS ROS induce: raises reactive oxygen species in U2OS cancer cells; U2OS ROS induction, H2DCF-DA fluorescence; ROS induction (% of piperlongumine), % at 10 µM; actives 2% (n = 46,000); in the data active = ROS induction above about 79%, passing the limit was not always enough;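 also: 0% = DMSO vehicle median and 100% = reference compound median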
Starred values were filed as active, the others as inactive. Shown is part of a subset that was picked to be rich in hits.

SMILES	U2OS ROS induce
COC(=O)c1c(C)[nH]c(C(=O)CSc2nnc3cc(C)c4ccccc4n23)c1C	41.8
COc1cc(/C=C/C(=O)CC(=O)/C=C/c2ccc(O)c(OC)c2)ccc1O	43.2
C[C@H]1CN([C@@H](C)CO)C(=O)c2cccc(NC(=O)c3ccc(-c4nccs4)cc3)c2O[C@H]1CN(C)S(=O)(=O)c1cccs1	83.1*
C[C@H](CO)N1C[C@H](C)[C@H](CN(C)Cc2ccncc2)Oc2c(NC(=O)Nc3ccccc3)cccc2C1=O	54.0
Nc1cc(N)nc(SCC(=O)N2c3ccccc3Sc3ccccc32)n1	24.2
CCN(C1CCCCC1)S(=O)(=O)c1ccc(C)cc1	30.9
C[C@H](CO)N1C[C@H](C)[C@H](CN(C)Cc2ccc(C(F)(F)F)cc2)Oc2c(NC(=O)c3ccc(-c4nccs4)cc3)cccc2C1=O	23.8
COc1ccc(S(=O)(=O)Nc2ccc3c(c2)C(=O)N([C@@H](C)CO)C[C@@H](C)[C@H](CN(C)C(=O)Nc2ccc4c(c2)OCO4)O3)cc1	3.2
COC(=O)c1c(-c2c(Cl)cccc2Cl)noc1NC(=O)NCc1ccccc1	23.1
C[C@H]1CN([C@@H](C)CO)C(=O)Cc2cc(NS(=O)(=O)c3cn(C)cn3)ccc2O[C@H]1CN(C)C(=O)Nc1cccc2ccccc12	121.1*
C[C@@H]1CN([C@@H](C)CO)C(=O)c2cc(NS(=O)(=O)c3ccccc3)ccc2O[C@H]1CN(C)C(=O)Nc1ccc(C(F)(F)F)cc1	-1.0
CCOC(=O)Cn1cnc2c(nnn2-c2ccc(C)cc2)c1=O	-7.0
CCCNC(=O)N(C)Cc1ccccc1	-18.4
CCCC(O)C#Cc1cnc2c(c1)C(=O)N([C@H](C)CO)C[C@H](C)[C@H](CN(C)C(=O)Nc1cccc3ccccc13)O2 (stereo partly specified)	10.0
COc1cc2c(cc1OC)[C@@H]1C(=O)c3ccc4c(c3O[C@@H]1CO2)C=CC(C)(C)O4	48.0
COC(=O)CSc1nnc(-c2ccccc2)o1	4.8
Cc1c(Cc2ccccc2)c(Cl)n2c(nc3ccccc32)c1C#N	163.7*
C[C@@H]1CN([C@H](C)CO)C(=O)Cc2cc(NS(=O)(=O)c3cccs3)ccc2O[C@@H]1CN(C)S(=O)(=O)c1cn(C)cn1	-1.7
CN(C)CC#Cc1cncc(C(=O)NN)c1	-3.2
C[C@@H]1CN([C@H](C)CO)C(=O)CCCn2cc(nn2)CO[C@H]1CN(C)C(=O)Nc1ccccc1	-7.8
Cc1cc(-n2nc3ccccc3n2)c2oc(SCc3nnc(-c4ccccc4)o3)nc2c1	3.0
COC(=O)c1ccsc1NC(=O)c1ccsc1NC(=O)c1cccnc1	-1.6
Cc1nc(-c2ccccc2)sc1C(=O)C1C(=O)C(=O)N(CCCN2CCOCC2)C1c1ccco1 (stereo unspecified)	19.2
Cc1ccc2nc(Nc3nc(CSc4nnc(C)s4)cc(=O)[nH]3)nc(C)c2c1	49.2
Cc1n[nH]c(=O)c2nc(-c3ccccc3)sc12	-14.4
SMILES	U2OS ROS induce
C[C@@H]1CN([C@H](C)CO)C(=O)Cc2cc(NC(=O)NC3CCCCC3)ccc2O[C@@H]1CN(C)Cc1ccc(-c2ccccc2)cc1	97.9*
C[C@@H]1CN([C@@H](C)CO)C(=O)c2cccc(NC(=O)C3CCOCC3)c2O[C@@H]1CN(C)Cc1ccc(Oc2ccccc2)cc1	10.5
C[C@H](CO)N1C[C@H](C)[C@H](CN(C)CC2CCCCC2)Oc2c(NC(=O)NC3CCCCC3)cccc2C1=O	-18.2
CS/C(NCC1CC1)=C(/C#N)C(=O)c1ccc(Cl)cc1	195.9*
N#CCSc1nc2nccnc2c(=O)n1Cc1ccccc1Cl	6.8
C[C@@H]1CN([C@H](C)CO)C(=O)c2cccc(NC(=O)c3ccc(-c4nccs4)cc3)c2O[C@@H]1CN(C)S(=O)(=O)c1cccs1	1.5
CN(CCOC(=O)c1ccccc1)c1cc(C(F)(F)F)nc2ccccc12	18.8
COc1cccc(NC(=O)CSc2nc(-c3ccccc3)c(-c3ccccc3)[nH]2)c1	-6.1
COc1ccc(C#Cc2cnc3c(c2)C(=O)N([C@H](C)CO)C[C@H](C)[C@H](CN(C)C(=O)NC2CCCCC2)O3)cc1OC	134.8*
CCc1ccc2nc(Nc3nc4ccccc4c(=O)[nH]3)nc(C)c2c1	132.1*
C[C@@H]1CN([C@H](C)CO)C(=O)c2cccc(NS(=O)(=O)c3ccc(F)cc3)c2O[C@H]1CN(C)C(=O)Nc1ccc(C(F)(F)F)cc1	92.0*
CC(C)=CCc1c(O)cc2occ(-c3ccc(O)cc3O)c(=O)c2c1O	-10.1
Cc1ccc(-n2nnc3c(SCC(=O)N4CCCC4)ncnc32)cc1	134.1*
COc1ccc(CN(C)C[C@H]2Oc3ccc(NS(=O)(=O)c4ccc(C)cc4)cc3CC(=O)N([C@@H](C)CO)C[C@@H]2C)cc1	18.3
O=[N+]([O-])c1cccc(CSc2nnc(-c3ccco3)n2-c2ccccc2)c1	9.7
CCN(CC(=O)Nc1ccccc1)S(=O)(=O)c1ccc(Cl)cc1	-2.7
COc1cc(-c2oc3cc(O)cc(O)c3c(=O)c2O[C@@H]2O[C@H](CO)[C@@H](O)[C@H](O)[C@H]2O)ccc1O[C@@H]1O[C@H](CO)[C@@H](O)[C@H](O)[C@H]1O	-5.6
C[C@H](CO)N1C[C@H](C)[C@H](CN(C)Cc2ccc(C(F)(F)F)cc2)Oc2c(NC(=O)CCCCCC(=O)Nc3ccccc3N)cccc2C1=O	66.7

Assay outcomes as filed in PubChem BioAssay.
